Pf Dd2 growth – qHTS Primary assay for Inhibitors of Plasmodium falciparum Dd2 growth in vitro | Potency, µM (doses to about 28.9 µM), for inactives: at the top dose activity, negative = inhibition, actives largely listed as inhibitors | P. falciparum Dd2 growth, SYBR Green, 72 h | 120,000 tested, 4.3% active; active = well fitted inhibition curve with a large enough effect;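 note: plate controls were DMSO vehicle for no effect and reference drug for full effect; nearly all actives have a fitted effect of over 65% in size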
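Infected erythrocytes (Dd2, 0.3% parasitemia, 2.5% hematocrit final) are added to compound in RPMI-1640/Albumax II medium, grown 72 h at 37C in low oxygen, then lysed with saponin/Triton-X containing SYBR Green and read by fluorescence.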
The depositor's hits bear a star; i = inactive; ! = not active in a repeat; [ ] = dose if it differs, or a comment. The full list was thinned out, with hits kept by preference. Potency is the fitted concentration of half-maximal effect.

SMILES	Pf Dd2 growth
CC(C)c1ccc(N2C(=O)N[C@@H]3CCN(C(=O)CC4(CC(=O)O)CCCC4)[C@@H]3C2=O)cc1	-18%
Cn1nccc1CCC(=O)N[C@@H]1COCC[C@H]1Oc1ccc(CO)cc1	-9%
Cc1ccc(C(=O)NC2CCN(c3cnn(CC4CC4)c(=O)c3)CC2)cc1C	i
CN(CC1(C)CCOCC1)C(=O)c1ccc(Cl)s1	-11%
Cc1cccc(NC(=O)N2CCC(CN3CCC(C)CC3)CC2)c1C	-11%
CN(C)C(=O)c1ccc(-c2nnc3ccc(NC(=O)C4CCC4)cn23)cc1	4µM*
CC(C)Nc1ccnc(N2CCN(Cc3ccccc3F)C(CCO)C2)n1 (stereo not drawn)	-22%
CN(Cc1ccc(-c2ccccc2)cc1)C(=O)C(C)(C)C	-23%[44.1 µM]
O=C1c2c(nc(COc3ccc(F)cc3)n2Cc2ccccc2)NCCN1Cc1ccccc1	i
CC(C)(C)c1ccc(NC(=O)O[C@@H]2CO[C@H]3[C@@H]2OC[C@@H]3Nc2nccc(C(C)(C)C)n2)cc1	i
Cc1cc(F)ccc1NC(=O)CCSc1nc(-c2ccco2)cc(C(F)(F)F)n1	8.9µM*
CC(C)c1ccc(S(=O)(=O)N2CCC3(CCCNC3)C2)cc1 (stereo not drawn)	5µM*
O=C(O)c1cccc(-c2cncc(C(=O)O)c2)c1	i
CC(NC(=O)c1cc2sccc2n1Cc1ccc(F)cc1)c1ccccc1 (stereo not drawn)	i
COc1ccc(C(=O)Nc2cc3c(cc2C(=O)c2ccccc2Cl)OCCO3)cc1	23%
Cc1nnc2n1CCC(NC(=O)CCCc1nc3ccccc3s1)CC2 (stereo not drawn)	-8%
COc1ccc(CCNC(=O)c2c(C)noc2-c2ccccc2Cl)cc1	-15%
CN1C(=O)[C@H]2CN(Cc3cn[nH]c3-c3cccc(Br)c3)C[C@H]2C1=O	123%
CN(Cc1cc(C2CC2)on1)Cc1nnc(C2CC(N)C2)n1C1CC1 (stereo not drawn)	-30%
CS(=O)(=O)N1CCC(C2CCN(C(=O)Cc3c[nH]c4ccccc34)C2)CC1 (stereo not drawn)	i
COc1ccc(C(=O)N[C@@H]2CN(C(=O)NCc3ccccc3)CCC[C@H]2O)cc1	i
COc1ccccc1-c1ccc(CN2CCCC(c3nc4ccc(C)cc4c(=O)[nH]3)C2)cc1 (stereo not drawn)	7.9µM*!
COCc1ncc(C)n1C1CCCNC1 (stereo not drawn)	-10%
CC1CCN(S(=O)(=O)c2ccc3c(c2)oc(=O)n3CC(=O)O)CC1	22%
Cc1ccc(CN2CCc3oc(C)c(C(=O)N4CCSCC4)c3C2)cc1	10µM*
SMILES	Pf Dd2 growth
COc1cc(-c2ccc(C(F)(F)F)cn2)cc2c1OCCNC2	-11%
CCOc1ccc(C(=O)Nc2ccc3nc(SCC(=O)N4CCOCC4)sc3c2)cc1	8.9µM*
COc1ccc(-c2cnc3[nH]cc(CC(=O)N4CCNC(=O)C4)c3c2)cc1	7.9µM*
O=C(Cc1cccnc1)N1CCCCCCn2c(nnc2-c2ccc(F)cc2)CC1	-24%
COCC(=O)N(C1CCOCC1)C1CCN(C(=O)c2cccnc2C)CC1	-5%
O=C(NCc1nnc2ccc(-c3ccc(Cl)cc3)nn12)c1ccco1	i
O=S(=O)(NCC1(COc2ccccc2)C[C@@H](O)[C@@H](O)C1)c1ccc(F)cc1 (stereo partly drawn)	i
O=C(NC1(C(F)(F)F)NC(=O)N(CCc2ccccc2)C1=O)c1ccc(Cl)cc1 (stereo not drawn)	i
O=C(c1ccc(-c2cccc(O)c2)nc1)N1CCCN(c2ncccn2)CC1	-14%
FC(F)(F)c1ccc(O[C@H]2COCCN(CC3CCCC3)C2)cc1	-19%[44.1 µM]
CCN(CC)C(=O)CSc1nc(-c2ccc(C)cc2)nc2c1Cc1c(CO)cnc(C)c1O2	10µM*
COCc1noc([C@@H]2CN(Cc3ccc(F)c(OC)c3)C[C@H]2C(N)=O)n1	-1%
Cc1ccc(NC(=O)CN2CCSc3ccc(S(=O)(=O)N4CCCC4)cc32)cc1	7.9µM*
CCC1(C(=O)Nc2ccc(C(C)C)cc2)CCCCC(=O)N1 (stereo not drawn)	i
CN(Cc1ccc(F)cc1)Cc1cccn1C	-29%[44.1 µM]
Cc1ccc(CSC2=Nc3ccccc3C3=NC(CCC(=O)NCCc4ccccc4)C(=O)N23)cc1 (stereo not drawn)	10µM*
OC1CCOC2(CCN(Cc3ccc(Br)o3)CC2)C1 (stereo not drawn)	2%
CCOc1ccc(NC(=O)CSC2=Nc3ccccc3C3=NC(CCC(=O)NCc4ccccc4)C(=O)N23)cc1 (stereo not drawn)	i
COc1cc(OC)c(C2C(C(=O)Nc3ccccc3)=C(C)Nc3ncnn32)cc1OC (stereo not drawn)	4%
O=c1c2c(CO)c(-c3ccc(F)cc3)nn2ccn1Cc1cccc(F)c1	-19%
O=C(N[C@H]1CCN2C(=O)c3cc(-c4ccsc4)ccc3NC(=O)[C@H]12)C1CCCC1	i
CC(C)CCNC(=O)N1CCC(Oc2ncccc2C(=O)N(C)C)C1 (stereo not drawn)	-7%
CCc1cc(=O)n(CC(=O)Nc2cccc(C(C)=O)c2)c(N2CCOCC2)n1	i
O[C@@H]1[C@@H](Cn2cc(C3CC3)nn2)C[C@@H](NCc2nccs2)[C@@H]1O	10%
COc1ccccc1-c1nc(C(=O)N(C)C)n2ccccc12	-8%[44.1 µM]
SMILES	Pf Dd2 growth
O=C(C[C@@H]1CCNC[C@@H]1Cc1cc(-c2ccc(F)cc2)on1)NCc1ccc(F)cc1	i
Cc1noc(Cn2c(=O)c3cc4c(cc3n(CC(=O)Nc3ccc(C(C)C)cc3)c2=O)OCO4)n1	13µM*
O=C1Nc2ccccc2C12CN(Cc1ccsc1)C2	-6%[44.1 µM]
Cc1ccc(CN2CCc3nc(N4CCN(C)CC4)[nH]c(=O)c3CC2)cc1	2%[5.79 µM]
Cn1ccnc1C(=O)NCC(=O)N1CCCCCCNC(=O)CC1c1ccccc1 (stereo not drawn)	-4%
CC1CCN([C@@H]2[C@H](O)[C@H](CO)O[C@@H]2CNC(=O)c2cccc(F)c2)CC1	-23%[44.1 µM]
Cc1nc2c(c(-c3ccc(O)cc3)n1)CN(C(=O)c1ccccc1)CC2	i
COc1ccc(NC(=O)CCCSc2nc(-c3ccco3)cc(C(F)(F)F)n2)c(OC)c1	i
Cc1ccc(C(=O)N2CCC3(CC2)NC(=O)N(Cc2ccccc2)C3=O)cc1	41%
Cc1cc(C(=O)N2CC(c3nnc(-c4ccncc4)o3)C3(CCOCC3)C2)n(C)n1 (stereo not drawn)	-1%
COc1ccc(Cn2c(C(C)n3cccn3)n[nH]c2=O)cc1 (stereo not drawn)	-5%
O=C1CC(c2ccccc2)N(C(=O)C2CC2)CCCCCCN1 (stereo not drawn)	-9%
Cc1noc([C@@H]2CN(Cc3cccnc3)C[C@H]2CO)n1	24%
Cc1cn2nc(C(=O)N3CCCCC3)cc2c(N(C)Cc2ccccc2)n1	7.1µM*
COc1cc(NC(=O)CSc2ncccc2C(=O)OC(C)C)cc(OC)c1	1%
CN(Cc1cccnc1)Cc1nc(CC(N)=O)nn1-c1ccc2c(c1)CCC2	-8%
COc1cccc(CC(=O)N2CCCn3nc(C)c(-c4ccccc4Oc4ccccc4)c32)c1	13µM*

Compound activity deposited in PubChem by National Center for Advancing Translational Sciences (NCATS).
